Consider 40 compounds from PubChem BioAssay (EPA / NIEHS).

Activity calls are given as the source filed them. The calls were made as follows: active = hit-call score of the fitted dose curve at least 0.9, where 1 is the maximum; inactive = score below 0.9.

A short description of this assay: ATG_NFI_CIS: Attagene CIS-FACTORIAL HepG2 Assay for human Nuclear Factor I (NFI) (AID 2282989). Conditions: HepG2 cis-regulatory reporter, NFI response element transcription; actives raise or lower the signal. The protocol:
ATG_CIS is a cell-based, multiplexed-readout assay that uses HepG2, a human liver cell line, with measurements taken at 24 hours after chemical dosing in a 24-well plate.ATG_NFI_CIS is one of 52 assay component(s) measured or calculated from the ATG_CIS assay. It is designed to make measurements of mRNA induction, a form of inducible reporter, as detected with fluorescence intensity signals by Reverse transcription polymerase chain reaction (RT-PCR) and Capillary electrophoresis technology.Data from the assay component ATG_NFI_CIS was analyzed into 1 assay endpoint. This assay endpoint, ATG_NFI_CIS, was analyzed with bidirectional fitting relative to DMSO as the negative control and baseline of activity. Using a type of inducible reporter, measures of mRNA for gain or loss-of-signal activity can be used to understand the reporter gene at the transcription factor-level as they relate to the gene NFIA. Furthermore, this assay endpoint can be referred to as a primary readout, because this assay has produced multiple assay endpoints where this one serves a reporter gene function. To generalize the intended target to other relatable targets, this assay endpoint is annotated to the dna binding intended target family, where the subfamily is nuclear factor I.
Human liver HepG2 cells are transiently transfected with multiple reporter transcription units (MRTUs) in 6-well plates using FuGene 6 reagent (Roche; 3 ml FuGene/1 mg DNA). The MRTU constructs are regulated by a cis-regulating element (promoter). […] A major difference between the CIS and TRANS system is that in CIS activities of endogenous TFs are measured, whereas the TRANS assay evaluates changes in activities of exogenous, chimeric NR-Gal4 proteins. […] At the end of 24 hour incubation, total RNA was isolated using TriZol reagent (Invitrogen). The isolated RNA is then reverse-transcribed using oligo(dT) primer and Mo-MLV reverse transcriptase (Invitrogen) with DNAse I (Ambion) treatment for 30 min. The one-tenth of the produced cDNA was amplified by PCR using Taq DNA polymerase (Invitrogen) and two reporter sequence-specific primers. The PCR products were fluorescently labeled by primer extension with 6-arboxyfluorescein (6-FAM) 5'-labeled reporter sequence-specific primer (2 min at 95 C, 20 s at 68 C and 10 min at 72 C) and these products were digested with 5U of HpaI (New England Biolabs) for 2h at 37 C. The fragments were purified using Qiaquick PCR columns (Qiagen), analyzed on an ABI 3130xL genetic analyzer (Applied Biosystems) with peak positions identified by using a set of X-rhodamine (ROX)-labeled MapMarker1000 molecular weight standards (BioVentures). The raw capillary electrophoresis data was processed using Attagraph software (Attagene).
For the compound `CC1(C)C(=O)NC(=O)NC1=O`, the call was inactive.
With `N#Cc1cc(I)c(O)c(I)c1`, the call was inactive.
Regarding `Nc1ccccc1`, the compound was classed as inactive.
For orientation: AC50 means the concentration at which the activity in the assay is half-maximal. In the case of `CC(=O)c1cc2c(cc1C)C(C)(C)C(C)CC2(C)C` (stereo not given), the AC50 was 25.4 µM (active).
In the case of `CCOC(=O)N(C)N=O`, the call was inactive.
Consider `N#CC(c1ccccc1)c1ccccc1`, for which the compound was called inactive.
For the compound `C=CC(=O)OCCCCOC(=O)C=C`, the compound was classed as inactive.
For the compound `CNC(=O)Oc1cc(C)c(SC)c(C)c1`, the compound was called inactive.
Take `CN(C)N`: the outcome was inactive.
Still for that read-out and setting: the result for `CCC[N+](=O)[O-]` reads “inactive”; that for `CC(C)CCCCCCCOC(=O)c1ccccc1C(=O)OCCCCCCCC(C)C`, “inactive”.
On the same count and under the same terms, then `C=CC(=O)OC`, with “inactive”; and `O=C(O)CCl`, with “inactive”.
For `COC(=O)c1ccccc1S(=O)(=O)NC(=O)Nc1nc(C)cc(C)n1`, the compound was called inactive.
Still for that read-out and setting: the result for `CCOP(=O)(OCC)OCC` reads “inactive”; that for `COc1ncc(F)c2nc(S(=O)(=O)Nc3c(F)cccc3F)nn12`, “inactive”.
Take `CC(C)(O)C#N`: the call was inactive.
As for `CN1C[C@H](C(=O)N[C@]2(C)O[C@@]3(O)[C@@H]4CCCN4C(=O)[C@H](Cc4ccccc4)N3C2=O)C=C2c3cccc4[nH]cc(c34)C[C@H]21`, the compound was classed as inactive.
As to `C[N+](C)=CCl`, the compound was classed as inactive.
For the compound `O=P(O)(Oc1ccccc1)Oc1ccccc1`, the outcome was inactive.
For `CCCCNP(N)(N)=S`, the outcome was inactive.
Consider `O=c1c2ccccc2c(=O)c2c1cc(Cl)c1[nH]c3c([nH]c12)c(Cl)cc1c(=O)c2ccccc2c(=O)c13`, for which the compound was classed as inactive.
`O=C(O)C(Br)Br`: the outcome was inactive.
Same read-out and setting: the result for `CC(C)C(=O)Cl` reads “inactive”; that for `CC(C)c1ccc(O)cc1`, “inactive”.
`N#CCCCCC#N`: the compound was called inactive.
As to `O=S(=O)(c1ccccc1)c1ccccc1`, the call was inactive.
Turning to `CC(=O)/C=C/c1ccccc1`, the result was inactive.
Consider `CC(C)[C@@H](C(=O)O[C@@H](C#N)c1cccc(Oc2ccccc2)c1)c1ccc(Cl)cc1`, for which the call was inactive.
On to `ClCCCCCCCl`, for which the compound was called inactive.
`N#CCNCC#N`: the outcome was inactive.
Still for that read-out and setting: then `CSc1nc(N=[N+]=[N-])nc(NC(C)C)n1`, with “inactive”.
For the compound `CCC(=O)c1ccc(Cl)cc1`, the outcome was inactive.
Regarding `CCOC(=O)NC(=S)Nc1ccccc1NC(=S)NC(=O)OCC`, the compound was classed as inactive.
In the case of `Nc1ccccc1C(=O)OCCc1ccccc1`, the compound was called inactive.
For `BrCBr`, the compound was called inactive.
`O=C(NCNC(=O)NC1C(=O)NC(=O)N1CO)NC1C(=O)NC(=O)N1CO` (stereo not given): the call was inactive.
In the case of `CNC(=N[N+](=O)[O-])NCC1CCOC1` (stereo not given), the result was inactive.
In the case of `COc1cc(OC)c(OC)cc1C=O`, the compound was called inactive.
As to `Nc1ccccc1C(=O)Oc1ccc2ccccc2c1`, the AC50 was 85.4 µM (active).
